Active and inactive are the calls of the source. The call rests on the fitted dose curve; in most records, active means well fitted curve in the direction sought with a large enough effect; inactive means no such curve, though single readings can be large or run the other way.
target: Pyruvate kinase PKM (Homo sapiens) (UniProt P14618); assay: qHTS for Activators of Human Muscle Isoform 2 Pyruvate Kinase: Muscle Isoform 1 Assay; settings: purified hPK-M1, ATP generation, Kinase-Glo luminescence, 1 h; series mostly up to 58.2 µM
Sequence (P14618 whole entry, looked up, canonical isoform): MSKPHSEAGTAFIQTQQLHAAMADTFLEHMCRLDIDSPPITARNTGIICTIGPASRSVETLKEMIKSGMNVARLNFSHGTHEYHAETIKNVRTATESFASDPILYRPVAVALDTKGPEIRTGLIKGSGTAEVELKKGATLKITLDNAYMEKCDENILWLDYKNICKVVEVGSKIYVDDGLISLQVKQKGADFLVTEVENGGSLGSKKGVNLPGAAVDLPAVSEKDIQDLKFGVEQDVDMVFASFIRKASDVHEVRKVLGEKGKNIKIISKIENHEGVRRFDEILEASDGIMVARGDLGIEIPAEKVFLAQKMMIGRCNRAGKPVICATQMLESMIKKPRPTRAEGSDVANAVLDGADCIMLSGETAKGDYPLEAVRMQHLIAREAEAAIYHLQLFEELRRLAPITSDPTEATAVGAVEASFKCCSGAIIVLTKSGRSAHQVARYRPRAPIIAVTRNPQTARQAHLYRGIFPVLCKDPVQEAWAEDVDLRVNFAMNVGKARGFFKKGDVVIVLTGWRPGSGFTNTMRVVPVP
Description: Human pyruvate kinase muscle isoform 1 (hPK-M1) enzyme was supplied as a highly purified (>95% pure) preparation from Harvard Medical School and assayed for its ability to generate ATP from ADP using phosphoenolpyruvate (PEP) as a substrate. ATP generation was detected in a coupled reaction by luciferase-mediated luminescence, an ATP-dependent process. Pyruvate kinase substrates, PEP and ADP, were present in the assay at Km and approximately 10-fold below Km respectively. The enzyme was assayed at an intermediate level of activity to screen for both inhibitors and activators. NIH Chemical Genomics Center [NCGC] NIH Molecular Libraries Probe Centers Network [MLPCN] MLPCN Grant: MH085679 Assay Submitter (PI): Matthew G. Vander Heiden, Harvard Medical School
Three uL of substrate mix (at r.t.) in assay buffer (50 mM Imidazole pH7.2, 50 mM KCl, 7 mM MgCl2, 0.01% Tween 20, 0.05% BSA) was dispensed into white solid bottom 1,536 well microtiter plates so that the final concentrations of substrates in the assay were 0.1 mM ADP and 0.5 mM PEP. 23 nL of compound were delivered by a pin tool and 1 uL of enzyme mix (final concentration of 1 nM) in assay buffer (4 degree Celsius) was added. Plates were incubated at room temperature for 1 hour. Two uL of detection mix (Kinase-Glo, Promega; at 4 degree Celsius protected from light) was added and luminescence read by a ViewLux (Perkin Elmer) at 1 second exposure/plate. Data were normalized to the uninhibited (row 31). Additionally, a no enzyme and 5-fold enzyme control was dispensed in row 32, split equally between the two conditions.

outcome, inactive:
Cc1cc2c(s1)c1cnn(Cc3ccc(F)cc3F)c(=O)c1n2C
Cc1cc2c(s1)c1cnn(Cc3cc(F)ccc3F)c(=O)c1n2C
Cc1cc2c(s1)c1cnn(Cc3cc(F)c(F)cc3F)c(=O)c1n2C
Cc1cc2c(s1)c1cnn(Cc3c(Cl)ccc(C)c3F)c(=O)c1n2C
Cn1c2cc(S(C)=O)sc2c2cnn(Cc3cccc(N)c3)c(=O)c21 (stereo unspecified)
COc1cccc(Cn2ncc3c4sc(S(C)=O)cc4n(C)c3c2=O)c1 (stereo unspecified)

From PubChem BioAssay AID602383 (National Center for Advancing Translational Sciences (NCATS), 2012)
